Assay outcomes deposited in PubChem by several laboratories.
eIF4E-4G inh: eIF4E–eIF4G protein interaction inhibitors, primary screen, biochemical, uHTS, TR-FRET, eIF4GI fragment; TR-FRET eIF4E-eIF4GI(517-606) binding, 2 h; hit rate 0.37% among 220,000; inhibition, % at 21.7 µM; Eukaryotic translation initiation factor 4E (Mus musculus) + Eukaryotic translation …;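 active means inhibition above about 30%, limit read from the data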;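 further: 0% = full FRET control wells and 100% = background wells lacking eIF4GI fragment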
EP2 modulator: EP2 receptor modulators, cAMP readout, primary screen, cell-based, HTRF cAMP, PGE2 stimulation; Prostaglandin E2 receptor EP2 subtype (Homo sapiens), P43116; EP2-expressing cells, cAMP HTRF FRET, PGE2 co-stimulation; induction, % at 25 µM; hit rate 0.83% among 260,000; AID 940, 2007;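 active means compounds whose cAMP rise, as percent of the full-agonist control response, exceeds 60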;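 further: rat C6 glioma line stably carrying human EP2 under a CMV promoter; the protocol text gives 20 µM as final concentration; 100% = response of wells given 1 µM PGE2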
Target sequence (P43116 whole entry, looked up): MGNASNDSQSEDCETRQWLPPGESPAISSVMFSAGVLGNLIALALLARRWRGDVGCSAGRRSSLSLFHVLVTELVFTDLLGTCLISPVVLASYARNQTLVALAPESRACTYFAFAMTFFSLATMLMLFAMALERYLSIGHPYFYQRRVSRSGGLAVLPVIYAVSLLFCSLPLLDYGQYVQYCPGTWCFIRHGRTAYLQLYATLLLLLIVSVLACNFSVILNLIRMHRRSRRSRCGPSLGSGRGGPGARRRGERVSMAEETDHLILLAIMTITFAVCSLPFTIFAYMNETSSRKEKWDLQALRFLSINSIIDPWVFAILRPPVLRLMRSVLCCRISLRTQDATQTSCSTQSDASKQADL
PERK inh: block of dimerizer-induced PERK translation repression, primary screen, PERK inhibitor project, CHO PERK-DD cells, SEAP luminescence, HTS | Eukaryotic translation initiation factor 2-alpha kinase 3 (Homo sapiens), Q9NZJ5 | CHO PERK-DD fusion, SEAP luminescence translation reporter | inhibition, % at 5.6 µM | hit rate 0.17% among 220,000 | AID 1416, 2008;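 active means inhibition above the mean inhibition of all tested compounds plus 3 SD, set separately per screening campaign, cut at about 2.9% in these data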;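 further: PERK kinase domain activated by AP20187 dimerizer at 100 nM; 0% = DMSO with dimerizer and 100% = rapamycin at 8.4 µM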
PGE2 EP2 inh: human EP2 receptor antagonists, primary screen, TR-FRET cAMP, C6 glioma cells; Prostaglandin E2 receptor EP2 subtype (Homo sapiens), P43116; C6 glioma cells expressing human EP2; cells stimulated with saturating PGE2; inhibition, % at 25 µM; hit rate 0.52% among 260,000; AID 1422, 2008;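 active means percent inhibition above 40 after rounding to a whole number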;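 further: rat C6 glioma host cells with rolipram phosphodiesterase inhibitor present; the protocol text gives 20 µM as final concentration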
EP2 cAMP induct: cAMP induction in EP2, EP4, beta2-AR and parental cells, confirmation, counter-screen for EP2 modulator project, cell-based, five parallel assays, C6 glioma, HEK293 | calls only at 20 µM (by protocol) | AID 1080, 2008 | cAMP HTRF induction; plus low (about EC15) PGE2 agonist | shares compounds with EP2 modulator | hit rate 47% among 1,300;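 active means cAMP induction above 50% in the main assay while under 30% in all four parallel counter assays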;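 further: rat C6 glioma cells stably expressing human EP2 receptor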
Active calls of the source: *; i = inactive; . = no result shown; + = active, no number. The list is not random: actives were taken first. Their share in the collection is about 1.8%.

SMILES	eIF4E-4G inh	EP2 modulator	PERK inh	PGE2 EP2 inh	EP2 cAMP induct
CC1=CC(C)(C)N(C(=O)c2ccccc2)c2ccccc21	8	72*	1	4	i
CCc1ccccc1NC(=O)/C(=C/c1ccco1)c1ccccc1	.	68*	0	5	+
COc1cccc(NC(=O)CSc2nnc3c4c5c(sc4nc(C4CC4)n23)CCCC5)c1	.	-16	.	5	.
CN(C)c1ncc(S(=O)(=O)c2ccccc2)c(-c2ccccc2Cl)n1	10	66*	0	5	+
CN(C)c1ccc(-c2nnn(CC(=O)N3CCc4ccccc43)n2)cc1	.	19	.	8	.
C/C(Cl)=C/Cn1c(SC(C)C)nc2c1c(=O)[nH]c(=O)n2C	5	65*	-1	6	i
CSc1nc2c(c(=O)n(C)c(=O)n2C)n1Cc1cccc2ccccc12	.	38	.	6	.
O=[N+]([O-])c1ccccc1N=Nc1c(O)[nH]c2ccc(S(=O)(=O)O)cc12	.	8	.	37	.
Cc1cc2c3c(c1)C1(SCC(=O)N1c1ccc(F)cc1)C(=O)N3C(C)(C)CC2C (centres undefined)	8	67*	-2	3	i
O=C(O)c1ccc(-c2ccccc2C(F)(F)F)o1	-4	83*	0	14	+
O=C1C2C3c4ccccc4C(c4ccccc43)C2c2nc3ccccc3n21 (centres undefined)	0	74*	-1	13	+
CCCSc1ncnc2c1oc1ccccc12	10	66*	0	4	i
CCn1c2ccc(OC)cc2c2n[nH]c(=S)nc21	.	-13	.	12	.
CCc1cc(=O)n2[nH]c(CC)c(-c3ccc(F)cc3)c2n1	.	-2	.	.	.
CCOc1ccc(C2NC(=O)C(C#N)=C(S)N2c2ccc(F)cc2)cc1OC (centres undefined)	.	-28	.	15	.
COC(=O)c1c(C)cc(OC(C)=O)c(C)c1OC(C)=O	33*	21	2	19	.
COc1ccc(NC(=S)N(Cc2cc3cc(C)ccc3[nH]c2=O)CC2CCCO2)cc1 (centres undefined)	.	-33	.	4	.
O=C(Nc1ccc(OC(F)(F)F)cc1)Nc1cccnc1	-5	-15	2	11	.
COc1cc(CC(=O)O)ccc1O	-14	17	.	9	.
Cc1ccc(N=Nc2c(N)[nH]n3c(=O)c4c(nc23)CCCC4)cc1	-4	81*	0	.	+
CS(=O)(=O)N(CC(=O)N1CCc2ccccc2C1)c1ccc(Cl)c(Cl)c1	.	-34	.	10	.
O=C(Nc1ccc(S(=O)(=O)N2CCOCC2)cc1)c1cc(Cl)ccc1Cl	.	-1	.	11	.
Cn1ccnc1C1(O)CCN(CC(=O)N2CCC(Cc3ccccc3)CC2)CC1	.	-38	.	.	.
CCOC(=O)C1CCN(c2c(C(=O)c3ccccc3)cnc3ccc(Cl)cc23)CC1	1	81*	-1	9	+
Cc1ccc(C)c(CN2C(=O)C(C)Oc3ccc(C)cc32)c1 (centres undefined)	2	80*	0	4	+
SMILES	eIF4E-4G inh	EP2 modulator	PERK inh	PGE2 EP2 inh	EP2 cAMP induct
CCOc1ccc2nc(NCCNC(=O)C3CCCCC3)c(C#N)cc2c1	.	-6	.	7	.
COc1ccc(-c2n[nH]c(=S)n2-c2cc(OC)ccc2OC)cc1	-8	32	1	2	.
C/C(=N\N=C(c1ccccc1)c1ccccc1)c1ccco1	2	81*	0	7	+
O=C(C1c2ccccc2Oc2ccccc21)N1C2CCC1CC(O)(c1ccco1)C2 (centres undefined)	.	-32	.	.	.
Cc1[nH]c(=O)[nH]c(=O)c1NC(=O)CSc1nc(C(C)C)nc2sc(C)c(C)c12	.	23	.	8	.
Cc1cc(C)c(C#N)c(Oc2ccccc2Br)n1	-2	70*	1	10	i
O=C(COc1ccc(Br)cc1)Nc1ccc(-c2nnc(-c3ccco3)o2)cc1	-26	75*	1	0	i
COCC(C)NC(=O)C1CC(c2ccc(Cl)c(Cl)c2)=NO1 (centres undefined)	.	-48	.	6	.
CCOP(=O)(OCC)c1nc(-c2cccc3ccccc23)oc1NCCc1ccc(OC)cc1	0	56	-1	5	i
CCC1Oc2ccccc2N(Cc2ccccc2C)C1=O (centres undefined)	.	74*	-1	6	+
Cc1ccc2nc(Nc3ccc4[nH]c(=O)[nH]c4c3)c(-n3nc(C)cc3C)nc2c1	-6	86*	0	7	i
CCOC(=O)CN1C(=O)C(CC)Oc2ccccc21 (centres undefined)	-1	2	0	2	.
CCOC(=O)c1c(-c2ccc(-c3ccccc3)cc2)csc1NC(=O)CCN1CCOCC1	5	73*	0	12	+
CCOC(=O)Cc1csc(NC(=O)c2cc(=O)c3ccccc3o2)n1	3	84*	2	9	+
Cc1onc(-c2ccccc2Cl)c1-c1nc(-c2ccncc2)no1	.	65*	-1	-2	i
CCOC(=O)c1c(Nc2ccccc2)sc(/C=C2\C=Nc3ccccc32)c1O	-43	-8	-1	8	.
CC(C)N(Cc1nc(-c2ccccc2)no1)S(=O)(=O)c1ccccc1	-1	15	1	10	.
CCOC(=O)/C(=C/C=C1\Sc2cc(C)c(C)cc2N1CC)C(C)=O	0	-104	-1	11	.
O=C(c1n[nH]c2c1CCC2)N1CCc2c(nc(N3CCCCC3)[nH]c2=O)C1	.	-19	.	.	.
COc1ccc2oc(=O)c(-c3csc(Nc4cccc(O)c4)n3)cc2c1	4	-48	2	32	.
NC(=O)c1sc2nc(N3CCCCC3)c3c(c2c1N)CCCC3	-2	76*	1	8	+
Cc1cc(N/N=C/c2ccccc2)nc(NCc2ccccc2)n1	5	-10	0	6	.
O=C(CSc1ncnc2c1oc1ccccc12)Nc1ccccc1F	9	76*	0	15	i
CCOC(=O)N1CCC(=C2c3ccc(Cl)cc3CCc3cccnc32)CC1	2	53	-1	10	i
O=C(O)c1cc(C(=O)O)cc(N2C(=O)c3ccccc3C2=O)c1	.	87*	.	8	+
COc1c(O)cc2oc3cc(O)c(CC=C(C)C)c(O)c3c(=O)c2c1CC=C(C)C	.	51	.	16	i
OCCNc1nc(NCCC2=CCCCC2)nc(N2CCCC2)n1	.	12	.	4	.
COc1ccc(-c2cc(C(F)(F)F)nc(NCc3ccco3)n2)cc1OC	-2	67*	-1	5	+
